Potency data for 35 compounds are collected here from PubChem BioAssay (NCATS).

Test [1] concerns Zika virus NS2B-NS3 protease (unlinked complex). In words: Primary screen GU Rhodamine qHTS for Zika virus inhibitors: Unlinked NS2B-NS3 protease assay (AID 1347159). Note: nearly all actives have a fitted effect of over 60% in size. Note: potency is the fitted concentration of half-maximal effect. In short, it runs like this:
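Compounds, tested up to 114 microM, were incubated for 15 minutes with 25 nM unlinked NS2B-NS3 protease at pH 8.0. Cleavage of 1.5 microM Rhodamine110 substrate was then followed by fluorescence for 15 minutes.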
(In general: Quantitative high-throughput screening tests each substance at several concentrations.)

For test [2], the system named is Zika virus NS2B-NS3 protease (linked construct). As to the kind of experiment: Primary screen NINDS Rhodamine qHTS for Zika virus inhibitors (AID 1347160). Note: nearly all actives have a fitted effect of over 55% in size. An outline of the steps:
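Percent inhibition, normalized to uninhibited and enzyme-free controls, is fitted to a 4-parameter Hill equation. Fluorescence change comes from a 15-min cleavage of 1.5 microM bis-peptide Rhodamine110 substrate by 25 nM linked NS2B-NS3 at room temperature.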

Results filed as inconclusive are left out. A call without a number means that no potency is given here. Active and inactive are the calls of the source. Calls come from the whole dose curve; as a rule, active = well fitted inhibition curve with a large enough effect; inconclusive = small, poorly fitted or top-dose-only effect; inactive = no such curve, though single readings can be large or run the other way.

Regarding `O=C(NC[C@H](O)CN1CCc2ccccc2C1)c1ccnc(NC2CCC2)c1`, the Potency entry in test [1] and in test [2] was “inactive” throughout.
With `COC(=O)CC1OC(C)C2=C(O)c3c(O)cccc3C(=O)C23OC13` (stereo not given), the Potency entry in test [1] and in test [2] was “inactive” throughout.
As for `COc1ccc([C@H]2OC[C@H]3O[C@@H](O[C@H]4[C@@H]2NC[C@@H]4O)[C@H](O)[C@H]3O)cc1`, the Potency result in test [1] and in test [2] was “inactive” each time.
As for `O=C(NNc1nc2cc(F)ccc2n2cccc12)c1cnccn1`, the Potency result in test [1] and in test [2] was “inactive” throughout.
For `O=C(Nc1nc2ccc([N+](=O)[O-])cc2s1)C1CCCCC1`, the Potency entry in test [1] and in test [2] was “inactive” throughout.
On to `C[C@H](Oc1cc(-c2cnn(C3CCNCC3)c2)cnc1N)c1c(Cl)ccc(F)c1Cl`, for which the Potency entry in test [1] and in test [2] was “inactive” throughout.
For `COc1ccc(NC(=O)c2ccc(C(=N)N(C)C)cc2)c(C(=O)Nc2ccc(Cl)cn2)c1`, the Potency result in test [1] and in test [2] was “inactive” each time.
As for `COc1ccc(N2CCN(C(=O)c3cc4c(s3)-c3ccccc3S(=O)(=O)C4)CC2)cc1`, the Potency result in test [1] and in test [2] was “inactive” each time.
With `COC1=CC(=O)C=C(C)C12Oc1c(Cl)c(OC)cc(OC)c1C2=O` (stereo not given), the Potency entry in test [1] and in test [2] was “inactive” throughout.
As to `CCN(CC)CCCCCCNc1cc(OC)cc2c(C)ccnc12`, the Potency entry in test [1] and in test [2] was “inactive” each time.
Regarding `C/C=C(/C=C(C)/C=C/C=C/C=C(\C)C(=O)C12OC1C(O)(CCO)NC2=O)C(=O)OC` (stereo not given), the Potency entry in test [1] and in test [2] was “inactive” each time.
For `CCC(=O)N1CCOc2c(cc(-c3ccc(OC)c(OC)c3)cc2OC[C@H]2CCCN(C)C2)C1`, the Potency entry in test [1] and in test [2] was “inactive” in each case.
Turning to `Nc1nc2c(s1)CCN(Cc1ccc(Cl)cc1)CC2`, the Potency result in test [1] and in test [2] was “inactive” throughout.
Turning to `COCCNCc1ccc(-c2cc3nccc(Oc4ccc(NC(=O)C5(C(=O)Nc6ccc(F)cc6)CC5)cc4F)c3s2)nc1`, the Potency result in test [1] and in test [2] was “inactive” in each case.
In the case of `CN1CCN(S(=O)(=O)c2ccc(-c3cnc(N)c(C(=O)Nc4cccnc4)n3)cc2)CC1`, the Potency result in test [1] and in test [2] was “inactive” each time.
On to `O=C(OC1CN2CCC1CC2)N1CCc2ccccc2C1c1ccccc1` (stereo not given), for which the Potency result in test [1] and in test [2] was “inactive” each time.
As to `CC(C)c1cc2c(N3CCN(C4=NCC(C)(C)S4)CC3)ncnc2s1`, the Potency result in test [1] and in test [2] was “inactive” in each case.
As for `O=C(N[C@H]1CCC[C@H](CO)C1)C1CCN(c2nc3cc(Cl)c(-c4ccc(Cl)cc4)cc3o2)CC1`, the Potency result in test [1] and in test [2] was “inactive” throughout.
Take `COc1cc(O)c2c(c1)C1OC1C[C@H](O)[C@H](O)C(=O)/C=C\C[C@H](C)OC2=O` (stereo not given in full): the Potency result in test [1] and in test [2] was “inactive” in each case.
Turning to `C=C1C(=O)OC2CC(C)C(CCC(C)=O)=CCC12` (stereo not given), the Potency result in test [1] and in test [2] was “inactive” in each case.
For `Cc1c(NC(=O)OCC2COCCN2)cn2ncnc(Nc3ccc4c(cnn4Cc4cccc(F)c4)c3)c12` (stereo not given), the Potency result in test [1] and in test [2] was “inactive” throughout.
Turning to `C=C1C(=O)O[C@@H]2/C=C(\C)CC/C=C(\C)CC[C@@H]12`, the Potency entry in test [1] and in test [2] was “inactive” throughout.
With `CCCc1cc2c(N3CCN(C4=NCC(C)(C)S4)CC3)ncnc2s1`, the Potency result in test [1] and in test [2] was “inactive” each time.
In the case of `COc1cc(CN(CCN)C(=O)c2cccs2)ccc1OCc1ccccc1`, the Potency result in test [1] and in test [2] was “inactive” throughout.
With `COC(CCc1ccc(O)cc1)CC(=O)CCc1ccc(O)cc1` (stereo not given), the Potency result in test [1] and in test [2] was “inactive” throughout.
In the case of `COCC(c1ccc(C(F)(F)F)cc1)N1CCN(C2(C)CCN(C(=O)c3c(C)ncnc3C)CC2)CC1C` (stereo not given), the Potency entry in test [1] and in test [2] was “inactive” in each case.
On to `CC[C@H]1OC(=O)[C@H](C)[C@@H](O[C@H]2C[C@@](C)(OC)[C@@H](O)[C@H](C)O2)[C@H](C)[C@@H](O[C@H]2O[C@H](C)C[C@H](N(C)C)[C@H]2O)[C@](C)(O)C[C@@H](C)C(=O)[C@H](C)[C@@H](O)[C@]1(C)O`, for which the Potency result in test [1] and in test [2] was “inactive” each time.
Regarding `Nc1nc(Nc2ccc3c(c2)CCC(N2CCCC2)CC3)nn1-c1cc2c(nn1)-c1ccccc1CCC2` (stereo not given), in test [1], the Potency is 50.1 µM (active). Further, the Potency result in test [2] is “inactive”.
On the same counts, the results for `CN(C)S(=O)(=O)c1ccc(NC(=S)N2CCC(C(O)(c3ccccc3)c3ccccc3)CC2)cc1` are “inactive” and “inactive”.
For the compound `CN1CCN(c2ccc(Nc3cc(-c4cccc(-n5ccc6cc(C7CC7)cc(F)c6c5=O)c4CO)cn(C)c3=O)nc2)CC1`, the Potency result in test [1] and in test [2] was “inactive” throughout.
On to `CCNC(=O)Nc1ccc(-c2nc3c(c(N4CCOCC4C)n2)CCN(C2COC2)C3)cc1` (stereo not given), for which the Potency entry in test [1] and in test [2] was “inactive” throughout.
In the case of `Cc1c(C2=CCN(C(=O)N(C)C(C)C)CC2)nnn1-c1cccnc1F`, the Potency result in test [1] and in test [2] was “inactive” throughout.
Regarding `CCCCC1CCN(CCCN2C(=O)CCc3ccccc32)CC1`, the Potency result in test [1] and in test [2] was “inactive” throughout.
For the compound `O=C(c1ccc(Cl)cc1)N1CCN(c2ccnc3cc(Cl)ccc23)CC1`, the Potency result in test [1] and in test [2] was “inactive” in each case.
As for `C=C(C)C(=O)O[C@H]1C[C@@](C)(O)C2(O)CCC(C)(/C=C3/OC(=O)C(COC)=C31)O2` (stereo not given in full), the Potency entry in test [1] and in test [2] was “inactive” each time.
